Screening data from PubChem BioAssay.
EPAC2 agonist = qHTS for Agonist of cAMP-regulated guanine nucleotide exchange factor 4 (EPAC2): primary screen; 360,000 tested, 0.079% active; Rap guanine nucleotide exchange factor 4 (Homo sapiens), Q8WZA2; EPAC2 activation, biochemical qHTS; response scale: 100% = 6.5 mM cAMP response; Potency, µM (top dose mostly 154 µM), inactives show at the highest dose activation, most hits filed as activators; also: nearly all actives have a fitted effect of over 50% in size
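In this primary screen, activation is scored as increased exchange of BODIPY-GDP from Rap1B by 100 nM EPAC2, with 50 uM GDP as competitor. Signal is normalized to the 6.5 mM cAMP agonist control.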
12-LOX inh = Primary qHTS assay for inhibitors of human arachidonate 12S-lipoxygenase (ALOX12): Round 2; 580,000 tested, 1.1% active; Polyunsaturated fatty acid lipoxygenase ALOX12 (Homo sapiens), P18054; purified 12hLO, xylenol orange hydroperoxide absorbance; Potency, µM (series often up to 108 µM), without a hit: at the highest dose activity change, negative = inhibition, most hits filed as inhibitors; also: % is scaled to controls: 0 for no effect and ±100 for the full control effect
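Purified human 12hLO at 150 nM in 25 mM Hepes, 0.01% Triton X-100, pH 7.0, preincubated 15 min at room temperature with compound. Reaction started with 40 uM arachidonic acid, 30 min at room temperature. Hydroperoxide measured by Fe-xylenol orange, 573/405 nm absorbance ratio.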
USP1 inh = Inhibitors of USP1/UAF1: Primary Screen | AID 743255, 2014 | recombinant USP1/UAF1, Ub-Rhodamine cleavage fluorescence | Potency, µM (series often up to 57.1 µM), for inactives: at the top dose activity change, negative = inhibition, most hits filed as inhibitors | 390,000 tested, 0.23% active; also: % is scaled to controls: 0 for no effect and ±100 for the full control effect; nearly all actives have a fitted effect of over 60% in size
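1 nM enzyme complex + cpd, 15 min RT; start with Ub-Rho 150nM final; kinetic fluorescence ex 480/em 540, 6 reads q60 s. Buffer 50mM HEPES pH 7.8, 0.5mM EDTA, 0.1 mg/ml BSA, 1mM TCEP, 0.01% Tween-20.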
EPAC2 antagonist = qHTS for Antagonist of cAMP-regulated guanine nucleotide exchange factor 2 (EPAC2): primary screen. EPAC2 GEF exchange of Rap1B-BODIPY-GDP, fluorescence. Potency, µM (doses to about 114 µM), for inactives: at the highest dose activity, negative = inhibition, usual class: inhibitors. AID 720708, 2013. 360,000 tested, 0.18% active. Rap guanine nucleotide exchange factor 4 (Homo sapiens), Q8WZA2; also: % is scaled to controls: 0 for no effect and ±100 for the full control effect; nearly all actives have a fitted effect of over 45% in size
EPAC1 agonist = qHTS for Agonist of cAMP-regulated guanine nucleotide exchange factor 3 (EPAC1): primary screen; Rap guanine nucleotide exchange factor 3 (Homo sapiens), O95398; EPAC1 agonist qHTS, biochemical assay; response scale: 100% = response to 6.5 mM cAMP; Potency, µM (series often up to 154 µM), without a hit: at the highest dose activation, most hits filed as activators; 360,000 tested, 0.073% active; also: nearly all actives have a fitted effect of over 60% in size
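Read-out is the fluorescence drop as BODIPY-GDP leaves Rap1B (480 nm excitation, 540 nm emission), recorded every 5 minutes over 30 minutes. Reactions held 100 nM EPAC1, 250 nM Rap1B–BODIPY-GDP and 50 uM GDP, with 6.5 mM cAMP setting full activation.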
EPAC1 antag = qHTS for Antagonist of cAMP-regulated guanine nucleotide exchange factor 3 (EPAC1): primary screen | EPAC1 GEF assay, Rap1b-BODIPY-GDP exchange fluorescence | 360,000 tested, 0.14% active | Rap guanine nucleotide exchange factor 3 (Homo sapiens), O95398 | Potency, µM (doses to about 115 µM), without a hit: top-dose activity change, negative = inhibition, actives largely listed as inhibitors;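 also: plate controls were vehicle for no effect and positive control for full effect; nearly all actives have a fitted effect of over 50% in size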
An asterisk follows results filed as active; u = inconclusive; x = no result shown; [ ] = dose if it differs, or a comment. Rows were chosen to be rich in hits. Some 1.3% of all compounds tested hit in one or more screens of this group. Calls follow the shape of the dose curve; as a rule, active = well fitted curve in the direction sought with a large enough effect; inconclusive = small, poorly fitted or top-dose-only effect, or another doubt; inactive = no such curve, though single readings can be large; an effect the other way counts as inactive or inconclusive. Potency is read from the fitted curve at half-maximal effect.

SMILES	EPAC2 agonist	12-LOX inh	USP1 inh	EPAC2 antagonist	EPAC1 agonist	EPAC1 antag
CC(Sc1nc2ccccc2n1C)C(=O)NCc1ccc(Cl)cc1 (centres undefined)	x	1.6%	x	x	x	x
O=C(NCC1CC1)c1cccc2c1C(=O)c1ccc(-c3ccc(OC(F)(F)F)cc3)cc1S2(=O)=O	-3.5%	-3.3%	18.8%	u	-5.1%	-17.4%
Cc1ccc2nc3sc(C(=O)NCc4ccco4)c(N)c3cc2c1	-8.4%	348.6%	366.7%	-8.2%[57.1 µM]	100µM*	104.8%
Cc1cccnc1NC(=S)Nc1ccc(Br)cc1Cl	2.5%	11.2µM*	-5.8%	u	14.6%	4.3%
CCc1nnc(NS(=O)(=O)c2ccc(NC(=O)c3cccc(Cl)c3)cc2)s1	-0.4%	-3.3%	-9.9%	-8.8%	-9.9%	-10.2%
CCCCCCCCC(=O)c1c(OC)oc(C=O)cc1=O	-23.6%	7.08µM*	-25.3%	2.5%	-30.1%	-24.7%
CCOC(=O)c1oc2ccccc2c1CN1CCN(C)CC1	5.6%	35.5µM*	-17.2%	5.2%	-7.2%	-1.4%
CCC[C@H](NC(=O)C(C#N)=Cc1cccc(Br)n1)c1ccccc1	x	7.69µM*	x	x	x	x
O=C(/C(Cl)=C/Nc1ccccn1)C(F)(F)F	x	-8.6%	x	x	x	x
CCCNC(=O)c1ccc2c(=O)c(O)c(-c3ccsc3)[nH]c2c1	89.1µM*	x	-13.5%	10.0%	21.2%	-1.0%
COc1ccc(-c2c(C)oc3cc(OCCN4CCC(C(N)=O)CC4)ccc3c2=O)cc1OC	x	-26.7%	x	x	x	x
CCOc1ccccc1NC(=O)C(C)Nc1ccc2c(c1)CCN2C(C)=O (centres undefined)	x	4.0%	x	x	x	x
CC(C)c1ccc(C2C(C#N)=C(SCC(N)=O)NC3=C2C(=O)CCC3)cc1 (centres undefined)	x	44.7µM*	x	x	x	x
COc1ccc(S(=O)(=O)/N=C2/NC(=O)/C(=C/c3ccco3)S2)cc1	12.3%	17.8µM*	-11.2%	6.1%	-16.9%	-27.2%
CN=c1scc(-c2ccc(F)cc2)n1/N=C/c1ccc(O)c(O)c1	25.9%	44.7µM*	-23.1%	-8.9%	19.6%	-6.4%
COc1ccccc1/C=C/C=N/n1c(-c2cc(-c3ccccc3)n[nH]2)n[nH]c1=S	6.1%	10µM*	-5.8%	5.0%	0.5%	-2.2%
CCCCN1C(=O)/C(=C/C=C2\Oc3ccccc3N2CC)SC1=S	31.6µM*	-8.9%	u	30.0%	u	-14.0%
CN(CC(=O)Nc1ccccc1C(F)(F)F)Cc1c(O)ccc2ccccc12	-4.2%	7.08µM*	-25.4%	u	2.2%	u
CCOc1ccc2nc3cc(N=Nc4ccc(N)nc4N)ccc3c(N)c2c1	26.3%	x	15.8µM*	u	-8.5%	9.3%
O=C(NCc1ccccc1)NC(NC(=O)c1cccnc1)(C(F)(F)F)C(F)(F)F	x	22.3%	x	x	x	x
Cn1cc(S(=O)(=O)N2CCCC(C(=O)Nc3ccn(Cc4ccc(Cl)cc4)n3)C2)cn1 (centres undefined)	x	-28.9%	x	x	x	x
COc1cc(/C=N/OCCOc2ccc(C)cc2)cc(Cl)c1OC	x	19.2%	x	x	x	x
COCc1nn2c(c1-c1ccccc1)NC(=O)CC2C(=O)Nc1ccccc1OC (centres undefined)	x	-2.9%	x	x	x	x
O=C(/C=C/c1ccc([N+](=O)[O-])cc1)Nc1cccc(C(=O)Nc2ccccc2C(=O)O)c1	-3.3%	u	u	20.9%	-3.4%	28.2µM*
O=C(Nc1cc(S(=O)(=O)N2CCOCC2)ccc1N1CCCC1)c1ccc(Cl)cc1	5.0%	25.1µM*	-8.5%	4.8%	8.3%	-21.6%
SMILES	EPAC2 agonist	12-LOX inh	USP1 inh	EPAC2 antagonist	EPAC1 agonist	EPAC1 antag
O=S(=O)(Nc1cc2nc3ccccc3nc2n1Cc1ccccc1)c1ccc(Cl)cc1	27.3%	44.7µM*	25.1µM*	u	-30.6%	u
CCOc1ccc(C2C(C(=O)Nc3ccccc3)=C(C)N=c3s/c(=C/c4cccc(OCC(=O)O)c4)c(=O)n32)cc1 (centres undefined)	-16.9%	u	u	0.1%	0.6%	u
Cc1ccc(CN(C)C(=O)c2cc(COc3cccc(C(F)(F)F)c3)on2)o1	17.2%	39.8µM*	-17.5%	-8.9%	-1.5%	-20.3%
O=C(Nc1cccc(-c2ccc(N3CCOCC3)nn2)c1)Nc1cccc(Cl)c1F	x	-13.1%	x	x	x	x
Cn1c2ccccc2c2cc(/C=N/NC(=O)c3cc(O)ccc3O)ccc21	7.5%	35.5µM*	u	-0.2%	8.6%	56.2µM*
CC(=NN=C(C)c1ccc(O)cc1)c1ccc(O)cc1	9.8%	-6.8%	-17.8%	-0.1%	2.6%	4.9%
COc1ccc(C=NNC(=S)NC23CC4CC(CC(C4)C2)C3)cc1OC	-1.7%	44.7µM*	-24.4%	-9.0%	-0.5%	1.1%
CC(=O)c1ccc(NC(=O)CSc2nnc(-c3ccco3)c(-c3ccco3)n2)cc1	5.1%	u	u	8.2%	2.0%	50.1µM*
CCOCCCNC(=O)c1nnn2cc(-c3ccccc3)[nH]c(=O)c12	x	17.8µM*	x	x	x	x
Cc1ncc(CO)c(/C=N/NC(=S)Nc2ccc(Cl)c(Cl)c2)c1O	8.2%	44.7µM*	-13.4%	12.3%	7.7%	1.0%
CC(=O)Nc1ccc(CN2CCC3(CC(c4cccc(C(F)(F)F)c4)=NO3)C2)cc1 (centres undefined)	x	-0.6%[6.33 µM]	x	x	x	x
CC(=O)c1c(C)[nH]c(-c2csc(NCC(C)C)n2)c1C	x	23.8%	x	x	x	x
CSC1CCCCC1(O)CSc1nc2c(cc1C#N)CCCC2 (centres undefined)	12.2%	7.08µM*	-21.5%	-3.8%	12.0%	-7.9%
O=C(Cc1ccccc1Cl)Nc1ccc(S(=O)(=O)Nc2nccs2)cc1	-9.3%	22.0%	-25.8%	1µM*	1.8%	-22.9%
Cn1c(=O)c2c([nH]c(=S)n2CCCc2ccccc2)n(C)c1=O	6.6%	1.26µM*	3.6%	1.7%	-3.4%	-3.4%
COc1ccc(-c2cc3ccc(OC(=O)C(C)(C)C)cc3oc2=O)cc1OC	x	47.3%	x	x	x	x
O=C(Cc1ccsc1-c1ccccc1)NO	4.6%	15.8µM*	-23.1%	6.8%	-6.2%	6.3%
O=C(O)CN1C(=O)/C(=C\c2ccccc2OCc2ccccc2)SC1=S	-0.1%	u	-16.3%	u	-0.6%	-13.6%
Cc1cc(C(=O)N2CCN(S(=O)(=O)c3ccccc3)CC2)c(C)n1Cc1ccccn1	x	26.6%	x	x	x	x
O=C1c2ccccc2C(=O)c2c(O)ccc(O)c21	x	-6.7%	x	x	x	x
